Source: PubChem (National Center for Advancing Translational Sciences (NCATS))
BRCA1 expr act: BRCA1 expression activation; MCF7-BRCA1-FFLuc reporter, luminescence, 48 h; response scale: scaled: vehicle 0%, 10 µM genistein 100%; Potency, µM (series often up to 46.1 µM), for inactives: top-dose activation, most hits filed as activators; actives 1.1% (n = 380,000); AID 624202; also: potency is read from the fitted curve at half-maximal effect; nearly all actives have a fitted effect of over 80% in size
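MCF7-BRCA1-FFLuc cells, 2000/well in phenol-red-free MEM, attached 2 h then treated 48 h at 37 C. Luciferase luminescence read 15 min after reagent; normalized to genistein maximum activation (10microM) and DMSO, concentration-response fitted.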
RXFP1 agonist: activates the human relaxin receptor RXFP1; HEK293T-RXFP1 cAMP TR-FRET, 30 min; response scale: percent of porcine relaxin response, buffer zero; Potency, µM (top dose mostly 57.5 µM), for inactives: at the highest dose activation, hits mostly activators; actives 0.3% (n = 370,000); AID 2676; also: potency is read from the fitted curve at half-maximal effect; % is scaled to controls: 0 for no effect and ±100 for the full control effect; nearly all actives have a fitted effect of over 60% in size
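HEK293T cells stably expressing RXFP1 were pretreated with the PDE4 inhibitor Ro 20174, exposed to compounds for 30 min at 37C, lysed, and cAMP was read by TR-FRET. Data normalized to buffer (basal) and 29 nM porcine relaxin (100%).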
NPSR antagonist: blocks cAMP signaling of the human neuropeptide S receptor. Q6W5P4. CHO-NPSR cells, cAMP TR-FRET, antagonist mode. Potency, µM (top dose mostly 38.3 µM), for inactives: at the highest dose activity change, negative = inhibition, most hits filed as inhibitors. actives 1% (n = 220,000); also: potency is read from the fitted curve at half-maximal effect; % is scaled to controls: 0 for no effect and ±100 for the full control effect; nearly all actives have a fitted effect of over 50% in size
Target sequence (Q6W5P4 whole entry, looked up): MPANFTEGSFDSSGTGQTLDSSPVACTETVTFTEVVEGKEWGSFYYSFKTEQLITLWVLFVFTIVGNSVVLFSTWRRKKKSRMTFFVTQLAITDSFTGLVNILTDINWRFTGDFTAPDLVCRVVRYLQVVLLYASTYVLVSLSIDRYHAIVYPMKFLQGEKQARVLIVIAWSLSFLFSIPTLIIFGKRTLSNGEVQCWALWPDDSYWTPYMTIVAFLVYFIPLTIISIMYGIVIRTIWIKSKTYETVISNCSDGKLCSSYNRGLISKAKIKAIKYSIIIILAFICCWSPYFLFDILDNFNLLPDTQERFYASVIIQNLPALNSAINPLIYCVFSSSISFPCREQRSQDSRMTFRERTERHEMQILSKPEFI
Giardia killer: kills Giardia lamblia. AID 540267. actives 0.15% (n = 340,000). activity change, % at 7.66 µM, hits read low. Giardia lamblia trophozoite viability; in the data active = activity change below about -80%; inconclusive = between about -30% and that limit;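 also: parasites exposed to compound for two days anaerobically before the ATP read; % is scaled to controls: 0 for no effect and ±100 for the full control effect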
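Luminescent ATP signal served as the viability read-out, measured 15-30 min after adding ATP detection reagent to trophozoites that had been incubated with compounds for 48 hrs at 37 deg C anaerobically at 100 cells/well.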
IL2 activator: IL-2 activation; IL-2 activation reporter assay, cell-based qHTS; stimulated with anti-CD3/CD4/CD28 beads; in transgenic mouse T cells; actives 0.065% (n = 360,000); activation, % (series mostly up to about 46 µM); in the data active = activation above about 50%; inconclusive = mostly about 30% to 49%; also: 0% is about no effect
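Readout: EGFP and DsRed signals by fluorescent plate cytometry. Unstimulated transgenic mouse T cells received compound 60 min before antibody-bead stimulation, then incubated 18 h at 37 degrees C.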
RXFP1 antagonist: RXFP1 (human) relaxin receptor antagonism | Q9HBX9 | HEK293-RXFP1, relaxin-stimulated cAMP HTRF, 30 min; active compounds read low | activity change, negative = inhibition, % at 57.5 µM | actives 0.59% (n = 350,000) | AID 1259400;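 active = activity change of -60% or lower, but not beyond a set lower limit; inconclusive = change between -60% and -40%, or beyond the set limit; inactive = change above -40%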; also: % is scaled to controls: 0 for no effect and ±100 for the full control effect
An asterisk follows results filed as active; ? = inconclusive; / = no result given; [ ] = remark or other dose. Most compounds without a hit are left out; they make up all but 1.9% or so of the library. Unless noted, calls follow the shape of the dose curve; as a rule, active = well fitted curve in the direction sought with a large enough effect; inconclusive = small, poorly fitted or top-dose-only effect, or another doubt; inactive = no such curve, though single readings can be large; an effect the other way counts as inactive or inconclusive.

SMILES	BRCA1 expr act	RXFP1 agonist	NPSR antagonist	Giardia killer	IL2 activator	RXFP1 antagonist
Cc1nn(-c2ccccc2)c(Cl)c1/C=C1\SC(=S)NC1=O	-5%	1%	10µM*	-5	-2	18
Cc1cc(CN(C)C(=O)c2ccc3nc(Cc4ccccc4F)oc3c2)n[nH]1	-12%	-1%	/	-2	-3	-10
CCCCCCOc1ccc(C2C(=O)N(C3CCCCC3)CC(=O)N2C2CCCCC2)cc1 (configuration not stated)	/	-1%	/	/	/	-18
O=C(NCc1ccccc1)C1CCN(c2ncnc3c2nc2n3CCCCC2)CC1	/	3%	/	/	/	-2
O=C(NCCc1ccccc1F)c1cccc2cccnc12	2µM*	3%	/	4	0	0
COc1ccc(Nc2nc(N)c3ccccc3n2)c(OC)c1	3.5µM*	-1%	/	-1	-1	7
Cc1cccc(Cn2cc(SCC(=O)Nc3nccs3)c3ccccc32)c1	33%	0%	?	12	0	0
Cc1ccc(N=C2NC(=O)CC(C(=O)Nc3cc(C(F)(F)F)ccc3Cl)S2)cc1 (configuration not stated)	-10%	0%	/	/	/	/
COC(=O)C1CC1[C@H](NC(=O)c1cccnc1)c1ccccc1 (some centres not stated)	/	/	/	-13	/	/
CCCCC(=O)C1=C(N2CCCC2)CC(C)(C)CC1=O	-1%	/	/	4	2	-62*
O=S(=O)(c1ccc(Cl)cc1)N1CCOCC1	3%	/	/	3	/	/
CCC(=O)Nc1ccccc1C(=O)OCC(=O)c1ccc2ccccc2c1	-16%	1%	-22%[46.1 µM]	1	-2	-3
CCNC(=O)c1c(NC(=O)c2nc(SC)ncc2Cl)sc2c1CCCC2	12%	/	/	/	/	/
Cc1ncc([N+](=O)[O-])n1C	/	/	/	/	/	6
COc1c(C)cccc1C(=O)Nc1ccc(N2CCN(S(C)(=O)=O)CC2)cc1	3.5µM*	1%	9%[46.1 µM]	8	2	-8
CCc1ccc(N2C(=O)C(Cl)=C(N3CCOCC3)C2=O)cc1	47%	0%	-14%	5	1	4
CCC(=O)Oc1ccc2c(c1)CC[C@@H]1[C@@H]2CC[C@@]2(C)[C@H]1C[C@@H](OC(=O)CC)[C@@H]2OC(=O)CC	/	/	/	/	/	-20
COc1ccccc1NC(=O)COC(=O)CC(C)(C)CC1=NS(=O)(=O)c2ccccc2N1	8%	-1%	/	4	-6	-83*
CC(C)N1CCc2c(sc(NC(=O)c3ccc4ccccc4c3)c2C(N)=O)C1	25%	-3%	/	3	-4	-74*
Cc1ccc(C)c(OCc2cc(C(=O)N3CCN(c4ccccc4)CC3)no2)c1	7.1µM*	-1%	/	23	-2	0
Fc1ccc(-c2cnn3c(-c4cccs4)ccnc23)cc1	1%	-3%	-16%	-10	106*	0
Cc1nn(Cc2c(F)c(F)c(F)c(F)c2F)c(C)c1NC(=O)c1cccc(COc2ccc(Cl)cc2)c1	47%	2%	-29%[46.1 µM]	4	-3	12
CC(C)c1ccc(Nc2c(-c3ccccn3)nc3ccccn23)cc1	/	?	/	/	/	-10
Cc1ccccc1Cn1c(=O)n(CCCC(=O)NCc2ccco2)c(=O)c2sccc21	-25%	2%	-3%[46.1 µM]	-8	-1	-5
CC1CCN(S(=O)(=O)c2cn(CC(=O)Nc3ccc(F)c(Cl)c3)c(=O)c3ccccc23)CC1	-26%	1%	/	/	/	/
SMILES	BRCA1 expr act	RXFP1 agonist	NPSR antagonist	Giardia killer	IL2 activator	RXFP1 antagonist
CC(=O)Nc1ccc(NC2=C/C(=N/S(=O)(=O)c3cccs3)c3ccccc3C2=O)cc1	-102%	-8%	7.9µM*	-13	-1	0
Nc1nnc(-c2ccc(Cl)cc2)o1	9%	0%	7%	-19	-5	12
COc1cccc(CCc2ccccc2OCC(CN(C)C)OC(=O)CCC(=O)O)c1 (configuration not stated)	0%	/	/	/	/	-15
COc1cc(-c2cc(OC)c3c(C)oc(C)c3c(=O)c2)ccc1OC(=O)c1ccccc1F	/	1%	/	/	/	-68*
CC1(C)COC(Cn2c3ccccc3c3ccccc32)O1 (configuration not stated)	-54%	-2%	-44%	-22	2	-65*
CCCN1CNc2c(c(=O)[nH]c(=S)n2CCc2ccc(C)c(C)c2)C1	-32%	/	/	-8	/	/
O=[N+]([O-])c1cnc(Sc2ccncn2)s1	-97%	2%	?	17	-1	-15
O=C(CN1C(=O)C2CC=CCC2C1=O)Nc1ccccc1N1CCCC1 (configuration not stated)	2%	0%	/	8	-2	-15
COc1cc(/C=C2\CC/C(=C\c3ccc(OCCO)c(OC)c3)C2=O)ccc1OCCO	-6%	7%	-23%	7	163*	12
Cc1ccc2oc(C(=O)N3CCCCCC3)c(C)c2c1	5.6µM*	4%	/	-23	-2	-4
Cc1csc(NC(=O)CSc2nc3[nH]c(=O)cc(O)c3s2)n1	-5%	/	/	-87*	-2	2
COc1ccc(-c2[nH]c(-c3cccc(OC)c3)nc2SCC(=O)Nc2ccc3c(c2)OCO3)cc1	/	5%	/	/	/	-2
CCC1CCCCN1S(=O)(=O)c1ccc(NC(=O)C2CC(=O)N(C(C)(C)C)C2)cc1 (configuration not stated)	11µM*	/	/	-16	-4	8
Cc1ccc(-c2c(C3C4C=CCC(C)C4C(=O)N3Cc3ccccc3)ccc3ccccc23)cc1 (configuration not stated)	/	/	/	11	/	/
N/C(=N\OC(=O)/C=C/c1ccccc1)c1cccnc1	10µM*	1%	7%	1	2	4
COc1cccc(NC(=O)COc2ccccc2C(=O)Nc2ccccc2)c1	21%	/	/	/	/	/
CCOc1ccc(CCNC(=O)CSc2n[nH]c(-c3ccccc3)n2)cc1OCC	/	4%	/	/	/	-8
CCN(CCN1CCCC1)C(=O)c1cc(COc2ccccc2SC)on1	-10%	0%	/	7	0	-6
O=C(CNC(=O)C1CCCCC1)OCC(=O)c1ccc([N+](=O)[O-])cc1	0%	/	/	83	/	/
CC(=O)N1CCN(C(=O)c2ccc(-c3ccccc3Cl)o2)CC1	11µM*	-1%	/	-9	1	4
CN1CCc2c(sc(NC(=O)CSc3ccc(F)cc3)c2-c2nc3ccccc3s2)C1	-24%	-30%	/	3	/	-96*
COC(=O)CCNC(=O)c1ccc2nc(Cc3ccc(OC)c(OC)c3)oc2c1	?	-2%	/	-3	0	-7
O=C(N/N=C\c1ccccc1)c1ccccc1-n1cccc1	-31%	0%	0%	-1	7	1
Cc1ccc2c(/C=C/c3ccc(N(C)C)cc3)ccnc2c1	-31%	/	/	/	/	/
COc1cc(SC)ccc1C(=O)OCC(=O)NCCNC(=O)COC(=O)c1ccc(SC)cc1OC	9%	-1%	/	-7	-1	0
